Screen size: about 52,000 compounds; about 1,700 (3.3%) were called active. The entries come from a sample that favours actives as a whole. Values without a mark were called inactive. Rule as the data show it: active = survival mostly below about 52% (no sharp cut-off); inactive = mostly above about 56%.
test system: Wild type; experiment: S. aureus survival, RN4220 and DeltatarO strains – OD600, teichoic acid synthesis inhibitors, primary screen (AID 463173); details: S. aureus RN4220 wild type/DeltatarO growth, OD600, 18 h, active compounds read low, screened at 18.75 µg/mL (by protocol)

Row | SMILES | survival
1 | Cc1ccc(Cl)cc1N1CCN(c2nc3ccc(C(=O)c4ccccc4)cc3n3cnnc23)CC1 | -6% (active)
2 | CCOC(=O)c1c(NC(=O)CCCOc2ccccc2C)sc2c1CCC(C)C2 (centres undefined) | 6% (active)
3 | CCc1ccccc1N(CC)C(=O)c1cc2c(s1)-c1ccccc1OC2 | 9% (active)
4 | CCc1ccc(NS(=O)(=O)c2c(-c3ccccc3)csc2C(=O)OC)cc1 | 77%
5 | Cc1ccc(-n2c(SCC(=O)Nc3cccc(Cl)c3)nc3n[nH]c(C)c3c2=N)cc1 | 85%
6 | Cc1cccc(C(=O)Nc2sc3c(c2C(=O)O)CCCC3)c1 | 40%
7 | COc1ccc(OCCn2cnc3ccccc32)cc1 | 107%
8 | O=C(CC1(O)C(=O)N(Cc2ccccc2)c2ccc(Br)cc21)c1ccccc1 (centres undefined) | 30%
9 | COc1ccccc1OCCCn1c(C2CC(=O)N(c3ccccc3Cl)C2)nc2ccccc21 (centres undefined) | 93%
10 | Cc1c2cnn(CC(=O)O)c(=O)c2c(C)n1Cc1cccc(Cl)c1 | 80%
11 | Cc1cc(C)n2c(Nc3cccc(C(F)(F)F)c3)c(-c3ccsc3)nc2n1 | 89%
12 | Cc1ccc(Sc2c(C)nn(C(C)(C)C)c2OC(=O)CC(C)C)cc1 | -8% (active)
13 | COc1ccc(-c2csc3ncnc(Nc4cccc(OC)c4)c23)cc1 | 73%
14 | Cc1ccc(-c2cc(C(=O)Oc3ccccc3)c3cccc(C)c3n2)cc1 | 13% (active)
15 | Cc1ccccc1C(=O)Nc1cccc(-c2cn3cccnc3n2)c1 | 105%
16 | O=c1c2ccccc2n(Cc2ccccc2F)c(=O)n1-c1cccc(F)c1 | 75%
17 | CCN1CCN(c2c(S(=O)(=O)c3ccc(Cl)cc3)cnc3ccccc23)CC1 | 82%
18 | Cc1ccc(OCc2nnc(-c3ccccc3)o2)cc1 | 77%
19 | O=S(=O)(c1ccc(F)cc1)N(CC(O)Cn1c2ccccc2c2ccccc21)c1ccccc1 (centres undefined) | 63%
20 | COc1cc(C(=O)N2CCC(c3ccncc3)CC2)cc(OC)c1OC | 78%
21 | CCOC(=O)c1cnc2c(C(F)(F)F)cccc2c1Nc1cccc(C(=O)OC)c1 | 26%
22 | COc1cccc(-n2c(SCC(=O)Nc3cc(C)ccc3C)nc3c(oc4ccccc43)c2=O)c1 | 96%
23 | CCN(CC)c1ccc(NC(=O)CN2C(=O)c3cccnc3Sc3ccccc32)c(C)c1 | -4% (active)
24 | O=C(Nc1c(C(=O)N2CCN(c3ccccc3F)CC2)oc2ccccc12)c1ccco1 | 69%

Row | SMILES | survival
25 | COc1ccc(OC)c(-c2cc(C(=O)Nc3ccc(C)c(C)c3)no2)c1 | -9% (active)
26 | Fc1ccc(Nc2ncnc3onc(-c4cccc(Cl)c4)c23)c(F)c1 | 79%
27 | Cc1ccc2c(CNCCc3ccccc3)c(C(=O)O)n(Cc3ccccc3C)c2c1 | 1% (active)
28 | O=C(NC1CCCCC1)c1ccc(CSc2nc3cccnc3n2Cc2ccc(F)cc2)cc1 | 19%
29 | Cc1ccc(Cl)cc1NC(=O)C(NS(=O)(=O)c1ccc2c(c1)CCC(=O)N2)c1ccccc1 (centres undefined) | 70%
30 | COC(=O)c1c(NC(=O)COc2c(C)ccc(C)c2C)sc2c1CCC(C)C2 (centres undefined) | 11% (active)
31 | COc1ccc(-c2nc(CN3CCC(C(=O)NCCCOC(C)C)CC3)c(C)o2)cc1OC | 80%
32 | CCOc1ccc(NC(=O)C(=O)NCCc2sc(-c3ccc(C)cc3)nc2C)cc1 | 55%
33 | Clc1cccc(CSc2nc(NCCc3ccccc3)c3ccccc3n2)c1 | 66%
34 | COc1ccc(OC)c(CNCc2c(C(=O)O)n(Cc3ccccc3)c3cc(OC)ccc23)c1 | 84%
35 | CCn1cc(C(=O)Nc2cccc(Cl)c2)c2cc(OC)c(OC)cc2c1=O | 76%
36 | CCOc1ccc(NC(=O)Cn2c(=O)oc3cc(S(=O)(=O)NC4CCCC4)ccc32)cc1 | 81%
37 | COc1cccc(-c2nc(CS(=O)CC(=O)N3CCN(c4cccc(C(F)(F)F)c4)CC3)c(C)o2)c1 (centres undefined) | -2% (active)
38 | CCN(CC)C(=O)CSc1nnc(COc2ccc(Br)cc2)o1 | 102%
39 | CCc1ccc(-c2cc(C)no2)cc1S(=O)(=O)Nc1ccc(Cl)cc1 | 74%
40 | COc1cc2c(cc1OC)C(COc1ccccc1OC)N(C(=O)c1ccc(S(=O)(=O)N3CCCC3)cc1)CC2 (centres undefined) | 0% (active)
41 | O=C(CSc1ncc(S(=O)(=O)c2ccc(Cl)cc2)c(=O)[nH]1)Nc1cccc(C(F)(F)F)c1 | 78%
42 | COc1cc(Cl)c(C)cc1NC(=O)c1nn(-c2ccc(C)cc2)c(=O)n(C)c1=O | 66%
43 | CCc1nn2c(=O)cc(COC(=O)c3cccs3)nc2s1 | 89%
44 | CCOc1ccc(C(=O)NCCS(=O)(=O)N2CCN(c3ccccc3F)CC2)cc1OCC | 102%
45 | COc1ccc(NC(=O)CSC2=Nc3ccccc3C3=NC(CCC(=O)NCc4ccco4)C(=O)N23)cc1 (centres undefined) | 60%
46 | Cc1ccc(Cl)cc1N1CCN(C(=O)C2CCCN(Cc3nc(-c4cccc(Cl)c4)oc3C)C2)CC1 (centres undefined) | 84%
47 | COc1ccc(S(=O)(=O)Nc2ccc(-c3cn4ccsc4n3)cc2)cc1C | 133%
48 | Cc1ccc(-n2c(=O)c3c(C)c(C)sc3n(Cc3ccc(F)cc3Cl)c2=O)cc1C | 60%

Row | SMILES | survival
49 | CC1CCc2nc3ncn(Cc4ccccc4C#N)c(=O)c3cc2C1 (centres undefined) | 71%
50 | Cc1ccc(-c2cc(C(=O)O)n(Cc3ccccc3)n2)cc1 | 63%
51 | CCCN(CCC)CCNC(=O)c1cc(-c2ccc(Br)s2)nc2ccccc12 | 80%
52 | C=CCc1ccccc1OCc1nc2ccccc2n1CC | 76%
53 | CCSc1ncc(Cl)c(C(=O)Nc2ccc(S(=O)(=O)N(C)c3ccccc3)cc2)n1 | 84%
54 | Cc1c(Cl)cccc1-n1nnc(-c2nc(-c3ccc4c(c3)OCO4)no2)c1C | 73%
55 | CCN(CC)C(=O)CSc1nc2cc3c(cc2c(=O)n1CCCC(=O)NCc1ccc(OC)cc1)OCO3 | 82%
56 | Cc1cccc(C)c1NC(=O)CSc1ncc2c(n1)-c1ccc(Cl)cc1N(Cc1ccccc1)S2(=O)=O | -2% (active)
57 | COc1ccc(-c2noc(CCC(=O)NCc3ccc(C)cc3)n2)cc1 | 94%
58 | COC(=O)c1c(NC(=O)C(C)Oc2ccc(Cl)c(C)c2)sc(C)c1C (centres undefined) | 10% (active)
59 | Cc1ccc(NC(=O)Cn2c(=O)n(-c3ccccc3)c(=O)c3ccc(C(=O)NCc4ccc5c(c4)OCO5)cc32)c(C)c1 | 138%
60 | CCCc1cc(=O)oc2cc(C)c3c(-c4cccc(OC)c4)coc3c12 | 74%
61 | O=C(c1ccccc1)N1CCc2cc(CNS(=O)(=O)c3ccc(Cl)s3)ccc21 | 66%
62 | COc1cn(CC(=O)Nc2ccc(F)cc2)c(CN2CCCCC2)cc1=O | 72%
63 | COc1ccc2c(c1)c1c(c(=O)n(Cc3ccccc3)c(=O)n1Cc1ccccc1Cl)n2C | 84%
64 | COc1ccc(CCNC(c2ccc(F)cc2)c2nnc(-c3ccccc3Cl)o2)cc1OC (centres undefined) | 49%
65 | COc1cccc(-c2cc(C(F)(F)F)nc(NCCc3ccccc3)n2)c1 | -7% (active)
66 | COc1ccc(OC)c(CNc2ncc(-c3ccc(Cl)cc3)n2C)c1 | 34%
67 | CCn1c(SCC#N)nnc1-c1ccc(S(=O)(=O)N2CCCC2)cc1 | 100%
68 | Cc1cccc(-n2cnc3cc(C(=O)NCc4ccccc4Cl)ccc32)c1 | 68%
69 | CC(=O)c1ccc(Nc2nc3ccccc3nc2-n2nc(C)cc2C)cc1 | 54%
70 | Cc1cc(C)n2nc(SCC(=O)Nc3cccc(C(F)(F)F)c3)nc2n1 | 56%
71 | O=S(=O)(c1ccc(-c2csc(=Nc3ccc(OC(F)(F)Cl)cc3)n2CCCO)cc1)N1CCCC1 | 132%
72 | CCOC(=O)/C(C#N)=C/c1ccc(-c2ccccc2)o1 | 81%

Row | SMILES | survival
73 | CCOc1cc(C(=O)Nc2ccc(-c3nnc4n3CCCCC4)cc2)cc(OCC)c1OCC | 88%
74 | COc1ccccc1-c1c(C)nn2c(-c3ccccc3)cc(-c3ccccc3)nc12 | 77%
75 | CCOc1ccc(-c2cn3c(n2)sc2cc(C(=O)NCCCc4ccccc4)ccc23)cc1 | 96%
76 | Cc1cn2c(=O)cc(COC(=O)c3cccc(NC(=O)COc4ccccc4Cl)c3)nc2s1 | 124%
77 | CCOC(=O)c1ccc(NC(=O)c2cc3sccc3n2Cc2ccc(Cl)cc2)cc1 | 87%
78 | COc1ccc(CCNC(=O)CSc2nc3ccccc3nc2Cc2ccc(Cl)cc2)cc1OC | 10% (active)
79 | CCN1CCC(N(Cc2ccc(F)cc2)C(=O)Nc2cc(Cl)ccc2C(=O)OC)CC1 | 80%
80 | O=C(CCSCc1cccc(Cl)c1)N1CCN(c2ccc(Cl)cc2)CC1 | 80%
81 | COc1ccc(C2=C(C)C(N3CCC(C(=O)NCc4ccco4)CC3)=NS2(=O)=O)cc1 | 56%
82 | Cc1ccc2nc(CSc3nnc(NC(=O)CC(C)C)s3)cc(=O)n2c1 | 60%
83 | NC(=O)C1CCN(C(=O)c2ccc3c(c2)N(Cc2cccc(Cl)c2)C(=O)c2ccccc2S3(=O)=O)CC1 | 69%
84 | Cc1nc2nc(NC(=O)C(C)C)[nH]n2c(=O)c1Cc1ccccc1 | 88%
85 | Clc1ccccc1CN1CCN(Cc2ccco2)CC1 | 101%
86 | CCc1cccc(NC(=O)CSc2ncc3c(n2)-c2cc(Cl)ccc2N(C)S3(=O)=O)c1 | 65%
87 | Cc1ccc(C(C(=O)NC2CCCCC2)N(C)Cc2ccccc2)cc1 (centres undefined) | -1% (active)
88 | O=C1C2=C(Nc3ccccc3SC2c2ccccc2C(F)(F)F)c2ccccc21 (centres undefined) | 11% (active)
89 | CCCCN(C)CC(O)Cn1cc(/C=C/C(=O)c2ccc(OCC)cc2)c2ccccc21 (centres undefined) | 21% (active)
90 | O=C(Nc1ccccc1C(=O)NCc1ccccc1)c1ccco1 | 112%
91 | COc1ccc2c(c1)Cc1sc(NC(=O)c3cccc(C)c3)nc1-2 | 7% (active)
92 | COc1ccc(Cn2c(CO)cnc2SCc2ccccc2)cc1 | 69%
93 | Cc1ccc(S(=O)(=O)C2(C(=O)Nc3ccc(C(C)C)cc3)CC2)cc1 | 64%
94 | O=C(NC1CCCC1)C(c1ccccc1)N(Cc1ccccc1F)C(=O)c1ccco1 (centres undefined) | 118%

Source: PubChem BioAssay AID463173 (ICCB-Longwood Screening Facility, Harvard Medical School, 2010)
